Results filed as inconclusive are left out. Activity calls are given as the source filed them. Rule for the calls: active = hit-call score of the fitted dose curve at least 0.9, where 1 is the maximum; inconclusive = response in the unintended direction; inactive = score below 0.9.
Molecular target: Estrogen-related receptor gamma (Homo sapiens) (UniProt P62508)
Test: ATG_ERRg_TRANS: Attagene TRANS-FACTORIAL HepG2 Assay for human Estrogen-Related Receptor gamma (ERRg) (AID 2282977);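 note: hits increase reporter signal over DMSO so potencies reflect activators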
Conditions: HepG2 Attagene TRANS reporter, ERRg transactivation
Experimental: ATG_TRANS is a cell-based, multiplexed-readout assay that uses HepG2, a human liver cell line, with measurements taken at 24 hours after chemical dosing in a 24-well plate.ATG_ERRg_TRANS is one of 30 assay component(s) measured or calculated from the ATG_TRANS assay. It is designed to make measurements of mRNA induction, a form of inducible reporter, as detected with fluorescence intensity signals by Reverse transcription polymerase chain reaction (RT-PCR) and Capillary electrophoresis technology.Data from the assay component ATG_ERRg_TRANS was analyzed into 1 assay endpoint. This assay endpoint, ATG_ERRg_TRANS, was analyzed in the positive analysis fitting direction relative to DMSO as the negative control and baseline of activity. Using a type of inducible reporter, measures of mRNA for gain-of-signal activity can be used to understand the reporter gene at the transcription factor-level as they relate to the gene ESRRG. Furthermore, this assay endpoint can be referred to as a primary readout, because this assay has produced multiple assay endpoints where this one serves a reporter gene function. To generalize the intended target to other relatable targets, this assay endpoint is annotated to the nuclear receptor intended target family, where the subfamily is steroidal.
Human liver HepG2 cells are transiently transfected with multiple reporter transcription units (MRTUs) in 6-well plates using FuGene 6 reagent (Roche; 3 ml FuGene/1 mg DNA). The MRTU constructs are regulated by a cis-regulating element (promoter). […] A major difference between the CIS and TRANS system is that in CIS activities of endogenous TFs are measured, whereas the TRANS assay evaluates changes in activities of exogenous, chimeric NR-Gal4 proteins. […] At the end of 24 hour incubation, total RNA was isolated using TriZol reagent (Invitrogen). The isolated RNA is then reverse-transcribed using oligo(dT) primer and Mo-MLV reverse transcriptase (Invitrogen) with DNAse I (Ambion) treatment for 30 min. The one-tenth of the produced cDNA was amplified by PCR using Taq DNA polymerase (Invitrogen) and two reporter sequence-specific primers. The PCR products were fluorescently labeled by primer extension with 6-arboxyfluorescein (6-FAM) 5'-labeled reporter sequence-specific primer (2 min at 95 C, 20 s at 68 C and 10 min at 72 C) and these products were digested with 5U of HpaI (New England Biolabs) for 2h at 37 C. The fragments were purified using Qiaquick PCR columns (Qiagen), analyzed on an ABI 3130xL genetic analyzer (Applied Biosystems) with peak positions identified by using a set of X-rhodamine (ROX)-labeled MapMarker1000 molecular weight standards (BioVentures). The raw capillary electrophoresis data was processed using Attagraph software (Attagene).

Sequence of Estrogen-related receptor gamma (Homo sapiens) (P62508 whole entry, looked up): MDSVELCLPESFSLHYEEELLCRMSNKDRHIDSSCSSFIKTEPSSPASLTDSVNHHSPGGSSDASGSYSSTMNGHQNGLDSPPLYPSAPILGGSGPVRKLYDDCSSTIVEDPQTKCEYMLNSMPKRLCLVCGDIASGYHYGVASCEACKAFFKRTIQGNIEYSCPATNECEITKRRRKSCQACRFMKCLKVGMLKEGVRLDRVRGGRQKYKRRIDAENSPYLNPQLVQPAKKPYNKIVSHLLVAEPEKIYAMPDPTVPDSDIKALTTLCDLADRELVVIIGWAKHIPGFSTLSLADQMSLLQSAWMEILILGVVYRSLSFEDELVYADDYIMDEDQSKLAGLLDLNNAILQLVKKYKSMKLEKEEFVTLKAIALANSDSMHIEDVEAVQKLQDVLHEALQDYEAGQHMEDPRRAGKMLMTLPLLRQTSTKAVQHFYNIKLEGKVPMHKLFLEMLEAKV

SMILES	outcome	AC50
O=C(O)/C=C\C(=O)O	inactive	–
O=C(CC(C(=O)OC1CCCCC1)S(=O)(=O)O)OC1CCCCC1 (stereo not given)	inactive	–
CC/C=C/CCO	inactive	–
CCCCCC1CCCC(=O)O1 (stereo not given)	inactive	–
CN(C)Cc1cc(C(C)(C)C)c(O)c(C(C)(C)C)c1	inactive	–
Cc1cccnc1	inactive	–
CCCCCCCCCCCCCCCCCC[N+](C)(C)C	–	25 µM (active)
O=C(c1ccccc1)c1ccccc1O	inactive	–
O=C(O)c1nc(Cl)c(Cl)c(Cl)c1Cl	inactive	–
NC(=O)c1ccc(N)cc1	inactive	–
CCO[Si](CCCN)(OCC)OCC	inactive	–
CC/C=C\CCO	inactive	–
CCC(C)C1N=C(C)C(C)S1 (stereo not given)	inactive	–
O=[N+]([O-])c1ccccc1C(F)(F)F	inactive	–
CC(C)CC(=O)CC(C)C	inactive	–
O=C(Oc1ccccc1)c1ccccc1	inactive	–
CN1CCCC1	inactive	–
NCc1ccccc1	inactive	–

SMILES	outcome	AC50
CN(C)N=Nc1ccccc1	inactive	–
O=C(C(=O)c1ccccc1)c1ccccc1	inactive	–
O=C(O)Cc1c[nH]c2ccccc12	inactive	–
CCOC(=O)c1ccccc1	inactive	–
CN(C)c1ccc(C(c2ccccc2)c2ccc(N(C)C)cc2)cc1	inactive	–
C=CCOC(=O)C(=C)C	inactive	–
O=C(O)c1cc(Cl)cc(Cl)c1O	inactive	–
O=S(=O)(O)c1cccc2ccccc12	inactive	–
CCCCC(CC)COC(=O)CS (stereo not given)	inactive	–
CC/C=C\CC1=C(C)CCC1=O	inactive	–
COC(=O)/C=C\C(=O)OC	inactive	–
C=C(C)C(=O)OCCCCCC	inactive	–
CC(C)=CCOC(=O)c1ccccc1	inactive	–
Cc1cc(-n2nc3ccc(Cl)cc3n2)c(O)c(C(C)(C)C)c1	inactive	–
COC(=O)CCSCCC(=O)OC	inactive	–
CC=CC(=O)O	inactive	–
CN(C)CCCN1c2ccccc2CCc2ccc(Cl)cc21	inactive	–
